Laboratory results reported in PubChem BioAssay.

How the values were obtained:
[1] = biological target: Tumor necrosis factor receptor superfamily member 10B (Homo sapiens) (UniProt O14763); test: caspase-8 TRAIL sensitization, hit retest, confirmation, cell-based, NB7+caspase-8, with/without TRAIL, luminescence panel (AID 651596); details: NB7 neuroblastoma + caspase-8, TRAIL sensitization, luminescence viability, with TRAIL, mean of runs, at 10 µM, stronger effect = higher value
[2] = as above; details: NB7 neuroblastoma + caspase-8, without TRAIL, luminescence viability, without TRAIL, mean of runs, at 10 µM

Tumor necrosis factor receptor superfamily member 10B (Homo sapiens), sequence (O14763 whole entry, looked up): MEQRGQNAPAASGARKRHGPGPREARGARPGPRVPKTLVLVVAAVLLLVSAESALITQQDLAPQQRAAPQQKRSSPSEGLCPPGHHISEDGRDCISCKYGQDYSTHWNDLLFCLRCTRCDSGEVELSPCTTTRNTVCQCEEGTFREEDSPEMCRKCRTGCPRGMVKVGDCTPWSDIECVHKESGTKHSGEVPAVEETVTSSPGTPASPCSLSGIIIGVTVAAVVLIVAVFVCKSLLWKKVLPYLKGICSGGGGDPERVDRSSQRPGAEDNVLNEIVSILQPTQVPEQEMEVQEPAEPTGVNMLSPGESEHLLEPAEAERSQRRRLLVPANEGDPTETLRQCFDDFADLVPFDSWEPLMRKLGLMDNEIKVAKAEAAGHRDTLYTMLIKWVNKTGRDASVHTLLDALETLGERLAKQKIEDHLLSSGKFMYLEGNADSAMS

Row | Compound | activity [1] [%] | activity [2] [%]
1 | COc1ccc(C(=O)Nc2ccccc2C(=O)Nc2cccnc2)cc1 | 58.9 | 55.5
2 | CCc1nnc(NC(=O)CSc2nc3c(cc2C#N)CCC3)s1 | 73.7 | 70.8
3 | C=CCNc1nc(NCc2ccc(NC(C)=O)cc2)c2sc(-c3ccccc3)cc2n1 | 46.1 | 43.1
4 | Cc1cc2nc(N3C(=O)CNC3=S)sc2cc1C | 67.8 | 64.7
5 | Clc1ccc(/C=N/Nc2nnc(-c3ncc[nH]3)c3ccccc23)cc1 | 57 | 49.9
6 | CCC(OC(=O)c1ccc(S(C)(=O)=O)c([N+](=O)[O-])c1)C(=O)NC1C2CC3CC(C2)CC1C3 (centres undefined) | 79.5 | 97.7
7 | CCCCC(=O)Nc1cc(C)c2c(=O)oc3ccccc3c2n1 | 62.4 | 56.6
8 | C=C1CC2(CC(c3ccccc3)OC(c3ccccc3)C2)OC1=O (centres undefined) | 47 | 73.1
9 | Cc1nnc(SCC(=O)Nc2ccc(-c3nc4ccccc4s3)cc2)s1 | 51.9 | 33.7
10 | COc1ccc2nc(Nc3nc(-c4cc5ccccc5oc4=O)cs3)sc2c1 | 50.4 | 47.4
11 | O=C(Nc1ccc(F)cc1)c1nc(S(=O)(=O)Cc2ccccc2)ncc1Cl | 57 | 94.9
12 | Cc1ccc(-c2cc(C(=O)N3CCCC3)no2)cc1 | 73.3 | 67
13 | CCn1nc(C(=O)NCCc2ccc(S(N)(=O)=O)cc2)c2ccccc2c1=O | 16 | 41.1
14 | COc1ccc(C(=O)c2c[nH]c3ccccc23)cc1 | 45.4 | 26.6
15 | Cc1ccc(S(=O)(=O)n2ccc3c(OCCOCCNCc4ccc(F)cc4)cccc32)cc1 | 15.8 | 26.4
16 | COc1ccc(C(=O)Nc2ccccc2C(=O)N/N=C/c2ccco2)cc1 | 87.6 | 59.1
17 | CC(C)c1ccc(OCc2cccc(C(=O)N/N=C/c3cccnc3)c2)cc1 | 47.6 | 45.3
18 | Cc1ccc(NC(=O)CSc2nn(-c3ccccc3)c(=S)s2)cc1S(=O)(=O)N(C)C | 22.1 | 17.6
19 | Cc1ccc2nc(-c3ccc(NC(=O)CCS(=O)(=O)c4ccccc4)cc3)sc2c1 | 87.5 | 86.9
20 | O=c1c2c3c(sc2nc2n1N=C(c1cccs1)CS2)CCCC3 | 74.5 | 77
21 | CC(C)c1ccc(NC(=O)Nc2nc(C(N)CCc3ccccc3)cs2)cc1 (centres undefined) | 86.8 | 98.2
22 | O=C(Nc1ccc(NC(=O)C2CCCCC2)cn1)c1ccco1 | 76.2 | 80.6
23 | CC(/C=N/NC(=O)c1n[nH]c2c1CCC2)=C\c1ccccc1 | 48.1 | 68.9

Row | Compound | activity [1] [%] | activity [2] [%]
24 | O=C(N/N=C1\CCc2ccccc21)c1ccccc1O | 53.7 | 62.4
25 | CCOc1ccc(-n2c(SCC(N)=O)nc3c([nH]c4ccccc43)c2=O)cc1 | 59.4 | 56.5
26 | C=C1CC(COc2cc(=O)oc3ccccc23)(c2ccccc2)OC1=O (centres undefined) | 89.5 | 96.5
27 | Cc1cccnc1NC(=S)NC(=O)c1cccs1 | 73.2 | 66.8
28 | OCC1OC(n2cnc3c(SCc4ccccc4)ncnc32)C(O)C1O (centres undefined) | 59.9 | 67.1
29 | COc1ccc(-c2cc3cc4c(cc3cn2)OCO4)cc1 | 60.3 | 52.8
30 | COn1c(SCc2ccc(C)cc2C)nc2ccccc2c1=O | 69.7 | 35.5
31 | Cc1nnc(NC(=O)c2nc(S(=O)(=O)Cc3ccccc3C)ncc2Cl)s1 | 94.7 | 89.8
32 | Nc1nc(N)c2cc(S(=O)(=O)c3ccc4ccccc4c3)ccc2n1 | 64.9 | 72.5
33 | Cc1cc(C(=O)COC(=O)c2n[nH]c3ccccc23)c(C)n1CC1CCCO1 (centres undefined) | 77.5 | 75.2
34 | CCc1nnc(NC(=O)c2nc(S(=O)(=O)Cc3cccc(C)c3)ncc2Cl)s1 | 97.6 | 90.3
35 | CCC(C)c1ccc(-c2cc(C(=O)OCC(=O)Nc3cc(C)on3)c3ccccc3n2)cc1 (centres undefined) | 85.1 | 85.7
36 | C=C(C)[C@@H]1C2=CC(C(=O)OC)=C(C[C@H](C(=C)C)[C@H]3O[C@H]3C3=C[C@H]1OC3=O)O2 | 72.2 | 96
37 | COc1ccc(C2NN=C(c3ccc(C)cc3)S2)cc1OC (centres undefined) | 60 | 55
38 | CSc1nnc(NC(=O)c2nc(S(=O)(=O)Cc3cccc(C)c3)ncc2Cl)s1 | 93 | 88.3
39 | CSc1ccc(/C=N/NC(=O)c2cccc(O)c2)cc1 | 78.8 | 71
40 | CC(C)(C)c1ccc(O)c(/C=N\O)c1 | 60.4 | 72.9
41 | CS(=O)(=O)c1ccc2nc(NC(=O)c3ccco3)sc2c1 | 61 | 57.8
42 | O=C(COc1ccccc1)Nc1cccc(-c2ccc(N3CCOCC3)nn2)c1 | 72.7 | 77.8
43 | COc1ccc(C(=O)Nc2ccc3c(c2)OCCO3)cc1 | 77.6 | 70
44 | O=C(Nc1ccc(N2CCN(Cc3ccccc3F)CC2)cc1)c1ccc([N+](=O)[O-])o1 | 99 | 98.8
45 | Nc1c(N(CCC2=CCCCC2)C(=O)COc2ccc(F)cc2Cl)c(=O)[nH]c(=O)n1Cc1ccccc1 | 88.3 | 79.4
46 | CCS(=O)(=O)c1ncc(Cl)c(C(=O)Nc2ccc(S(=O)(=O)N3CCC(C)CC3)cc2)n1 | 95.2 | 98.8

Row | Compound | activity [1] [%] | activity [2] [%]
47 | CCN1CCN(Cc2ccc(NC(=O)c3cc(NC(=O)c4cnnc5ccccc45)cc(OC)c3)cc2C(F)(F)F)CC1 | 55.2 | 93.9
48 | CC1(C)N=C(N)N=C(N)N1c1ccc(OCC(=O)N2CCOCC2)c(Cl)c1 | 81.6 | 86
49 | O=c1[nH]c2ccccc2nc1/C=C/c1ccc(Cl)cc1 | 64.9 | 74.2
50 | Cc1ccccc1Nc1nn2c(=O)c3ccccc3nc2s1 | 54.2 | 62.8
51 | Oc1ccccc1-c1n[nH]c(-c2ccccc2O)n1 | 47.8 | 48.6
52 | CC(C)c1ccc(/C=N/NC(=O)c2ccccn2)cc1 | 86.9 | 76.6
53 | COc1cccc(-n2c(SCC(=O)N3CCCCC3)nc3c([nH]c4ccccc43)c2=O)c1 | 28.7 | 19.4
54 | N=c1c2c(n(Cc3ccc(Cl)c(Cl)c3)c3c1CCC3)CCCC2 | 80.6 | 60.1
55 | CCCc1cc2c(=O)c(-c3ccc4c(c3)OCCO4)coc2cc1OC(=O)c1ccco1 | 65.5 | 66.4
56 | CC1(C)N=C(N)N=C(N)N1c1ccc(OCC(=O)Nc2ccccc2)c(Cl)c1 | 78.5 | 82.3
57 | Cc1ccc(Cl)cc1N1CCN(C(=O)c2noc(C)c2[N+](=O)[O-])CC1 | 99.3 | 97.1
58 | COC(=O)c1c(NC(=O)COc2ccc(Cl)cc2Cl)sc2c1CC(C)(C)NC2(C)C | 98.7 | 99.3
59 | CC(=O)Nc1sc2c(c1-c1nc3ccccc3s1)CN(C(C)C)CC2 | 38 | 73.8
60 | COc1cc2c(cc1OC)C(c1ccccc1)N(C(=O)CCl)CC2 (centres undefined) | 98.3 | 92.4
61 | O=C(Nc1ccc(NC(=O)c2ccccc2F)cn1)c1ccco1 | 66.8 | 58.3
62 | O=C(CCN1C(=O)c2ccccc2C1=O)Nc1ccc(-c2nc3ccccc3s2)cc1 | 44.4 | 41.9
63 | Brc1ccc(-c2nc(N/N=C/c3cccnc3)c3ccccc3n2)cc1 | 93.5 | 89.7
64 | COc1ccc(/C=C/C(=O)c2c(O)cc(C)oc2=O)c(OC)c1 | 91.1 | 92.5
65 | Cc1ccc(-c2nnc(NC(=O)c3ccco3)s2)cc1 | 58.6 | 62.7
66 | Cc1cccc(-n2ncc3c(NC(C)C)ncnc32)c1 | 63.2 | 64.7
67 | Cc1csc(NC(=O)c2cc3c(s2)CCC3)n1 | 81.8 | 86.3
68 | O=C1c2ccccc2S(=O)(=O)c2cc(N3CCOCC3)ccc21 | 73.2 | 73.9
69 | COc1ccc2oc(C(=O)N3CCc4ccccc43)c(C)c2c1 | 82.7 | 82.4

Row | Compound | activity [1] [%] | activity [2] [%]
70 | CN(NC(=O)c1ccc(Cl)cc1)c1nc(-c2ccccc2)nnc1C(F)(F)F | 61.9 | 57.8
71 | O=C(/C(=C/c1ccc(Cl)cc1)c1nc2ccccc2[nH]1)c1ccccc1 | 84.1 | 85.1
72 | CCc1ccc([C@H]2[C@@H]3C(=O)C[C@@H]4C(=O)N(c5ccccc5)C(=O)[C@@H]4[C@@H]3CN2S(=O)(=O)c2ccc(C)cc2)cc1 | -4.35 | -7.2
73 | CC(C)c1ccc(NC(=O)Nc2nc(C(N)C3CCCCC3)cs2)cc1 (centres undefined) | 92.2 | 99.3
74 | CCC(=O)Nc1cccc(-c2ccc(N3CCCCC3)nn2)c1 | 85.5 | 84.5
75 | Cc1ccc(OCCSCc2nnc(NC(=O)Nc3cccc(Cl)c3)s2)cc1 | 36.6 | 43.7
76 | Cn1cccc1/C=C1\CCc2ccccc2C1=O | 63.4 | 51.8
77 | O=C(NOCc1ccccc1)c1ccc(Cl)cc1 | 45.1 | 43.2
78 | Cc1onc(C(=O)N2CCC(Cc3ccccc3)CC2)c1[N+](=O)[O-] | 97.8 | 98.1
79 | Cc1ccccc1C(=O)O/N=C(\N)Cc1cccs1 | 98 | 96.6
80 | C/C(=N\NC(=O)c1ccn(C)n1)c1cccc(NC(=O)c2ccc(C)s2)c1 | 48.5 | 45.5
81 | COc1ccc2c(=O)cc(-c3ccccc3)n(C)c2c1 | 56.4 | 60.1
82 | O=C(NC(=S)Nc1nc2ccc(F)cc2s1)c1ccco1 | 85.3 | 77.4
83 | O=C(Nc1ccncc1)c1ccc(-c2ccccc2)cc1 | 24.3 | 21
84 | CC(C)(CNC(=O)c1ccc([N+](=O)[O-])c(Cl)c1)CNC(=O)c1ccc([N+](=O)[O-])c(Cl)c1 | 54.5 | 60.3
85 | Cc1nc(NC(=S)NC(=O)c2ccccc2)sc1C | 57.1 | 57
86 | CCN(CC)S(=O)(=O)c1cc(C(=O)OCC(=O)Nc2ccc(-c3nc4ccc(C)cc4s3)cc2)ccc1F | 73.7 | 74.2
87 | COc1ccc2nc(-c3cccc(N)c3)[nH]c2c1 | 55.8 | 41.4
88 | Cc1cccc2sc(NNC(=O)c3ccc(S(=O)(=O)N4CC(C)CC(C)C4)cc3)nc12 (centres undefined) | 55.6 | 49.8
89 | COc1ccccc1NC(CC(=O)c1ccccc1)C(=O)OCC(=O)c1ccc(F)cc1 (centres undefined) | 69.5 | 65.9
90 | CCOC(=O)c1sc(N(Cc2ccccc2)C(=O)CCl)nc1C | 99.1 | 76.5
91 | Nc1nc(-c2ccc(-c3ccccc3)cc2)cs1 | 51.2 | 50.7
92 | Cc1ccc2nc(Cl)c(/C=N/Nc3ccc(C(=O)O)cc3)cc2c1 | 90.2 | 86.4
